# Measured values published in PubChem BioAssay.
# Values joined by “and” are separate entries in the source; they are usually repeats but may differ in a detail not shown here. Equal values may be shown once.
# System: wheat germ agglutinin (Triticum aestivum), Alexa647-labelled
# Assay: Alexa647-WGA lectin binding to printed small molecules – biochemical, small-molecule microarray, 635/667 nm fluorescence, artefact control for SMM control-protein annotation, profiling panel (AID 1140);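 note: score merges 667 nm feature emission with signal to noise over triplicate slides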
# Details: WGA-A647 binding, 635 nm fluorescence, higher = more signal
row,SMILES,composite z-score
1,CC(C)=NOC[C@@H](O)COCc1ccco1,-0.988
2,COC(=O)C1=C(C)N(Cc2ccccc2)C2=C(C(C)=O)C[C@@](O)(C(=O)OC)C(=O)N2[C@@H]1c1ccccc1,-0.48 and 0.228
3,COC(=O)[C@@]1(Cc2ccc(OC)cc2)[C@H]2c3cc(C(=O)N(C)C)n(Cc4ccc(O)c(OC)c4)c3C[C@H]2CN1C(=O)c1ccccc1,1.39 and 0.989
4,C=CC[C@H](O)c1ccc(OCCO)cc1,0.542 and 0.645
5,CC(C)=NO[C@@H](C)c1cc(-c2c(C)cc(C)cc2C)no1,-0.418
6,C[N+](C)(C)CCCCNC(=O)[C@H]1C[C@H]2C(=O)N[C@@H](CCCC[N+](C)(C)C)C(=O)N2[C@H]1c1ccc(O)cc1,-0.608 and -1.01
7,C[C@@]1([C@@H](NC(=O)Cc2ccccc2)c2ccc(-c3ccccc3)cc2)C[C@H]1C1CCCCC1,1.04 and 0.829 and 1.15
8,CCN1C(=O)[C@H]2[C@H]3[C@H](O)[C@H](O)CC(=NOC)[C@@H]3CC[C@H]2C1=O,0.299
9,O=C1NC(=O)C2C1C=CC(C(O)c1ccc([N+](=O)[O-])cc1)N2Nc1ccc(Cl)cc1Cl (stereo not given),0.751 and 1.39
10,C=C[C@H](C)[C@@H](O)c1ccc(OCCO)cc1,-0.449 and 0.106
11,CC(C)CON=C1C[C@@H](O)[C@@H](O)[C@@H]2[C@@H]3C(=O)N(c4cccc(Oc5ccccc5)c4)C(=O)[C@@H]3CC[C@H]12,0.196
12,CO[C@H]1COC(=O)CC=C[C@@H](C)COC(=O)[C@H](CCSC)NC(=O)CC=C[C@@H]1C,-0.353 and -1.42
13,C=C[C@@H](OC)[C@H](O)c1ccc(OCCO)cc1,1.26 and -0.543
14,CCOC(=O)c1ccc(NC(=O)O[C@H]2[C@H](OC(=O)Nc3ccccc3)[C@@H](OC(=O)Nc3ccccc3)[C@@H](OC)O[C@@H]2CO)cc1,1.32 and 1.12
15,C=CCN(C(=O)C(c1cccs1)N(CCOCCO)C(=O)/C=C\C(=O)O)c1ccc(OC)cc1 (stereo not given),-0.628 and -2.28
16,C#CCN1C(/C=C/c2ccccc2)C(=O)OC[C@H]1c1ccccc1 (stereo not given in full),-0.19 and 0.017
17,CO[C@@H]1COC(=O)CC=C[C@H](C)COC(=O)[C@H](C)NC(=O)CC=C[C@H]1C,-0.587
18,Cc1cc2c(nc1C)CCCN2CC(O)CN1CCCc2nc(-c3ccc(Br)cc3)ccc21 (stereo not given),1.15 and 1.36
19,C=CCN(CCCCC)C(=O)C(c1cccs1)N(CCOCCO)C(=O)/C=C\C(=O)O (stereo not given),-0.539 and 0.579
20,COc1ccc(-c2ccc3c(n2)CCCN3CC(O)CN2CCCc3nc(-c4ccc(Br)cc4)ccc32)cc1 (stereo not given),0.557 and 0.333

row,SMILES,composite z-score
1,C=C[C@H](OC)[C@@H](O)c1ccc(OCCO)cc1,-2.15 and -0.827
2,C=CCN(C(=O)C1N(CCCCCCO)C(=O)C2C(C(=O)O)C3C=CC21O3)c1ccc(OC)cc1 (stereo not given),-0.537 and -0.483
3,O=C1C[C@]2(c3ccc([N+](=O)[O-])cc3)C(=O)N(Cc3ccccc3)c3cc(CO)ccc3[C@H]2N1C1CCCCC1,-0.329 and 0.59
4,C=CCN(C(=O)C1N(c2c(Cl)cccc2CO)C(=O)C2C(C(=O)O)C3C=CC21O3)c1ccc(OC)cc1 (stereo not given),0.174 and -1.28
5,C=CCN(C(=O)C1N(CCOCCO)C(=O)C2C(C(=O)O)C3C=CC21O3)C(C)(C)C (stereo not given),-0.511 and -0.0854
6,COC(=O)C1=C2N(Cc3ccccc3)C(C)=C(C(=O)OC)[C@@H](c3ccccc3)N2C(=O)[C@](O)(C(=O)OC)C1,0.526 and -0.342
7,O=c1n(-c2ccccc2)c(=O)n2n1CC[C@@H]1C(=NOC[C@@H](O)COCc3ccco3)[C@H]3O[C@H]3[C@@H](O)[C@@H]12,-0.392 and 0.0106
8,CC(CO)N1C(=O)[C@@H]2C3C(=O)OCCC=C[C@H]3OC23C=CCN(c2ccc(Cl)cc2)C(=O)[C@@H]13 (stereo not given in full),-0.0757 and 0.684
9,CC(C)[Si]1(C(C)C)OCc2cc(CCCc3cc4c(c(CCc5ccccc5)n3)[Si](C(C)C)(C(C)C)OC4)nc(CCc3ccccc3)c21,-1.24 and -0.214
10,C=CCN(Cc1ccccc1)C(=O)C1N(CCOCCO)C(=O)C2C(C(=O)O)C3C=CC21O3 (stereo not given),-0.94 and -1.25
11,C[N+](C)(C)CCCCCCNC(=O)[C@H]1C[C@H]2C(=O)N[C@@H](CCCC[N+](C)(C)C)C(=O)N2[C@H]1c1cccc(OCCO)c1,0.348 and 0.29
12,CCCCCN1CC=CC23O[C@@H]4C=CCCOC(=O)C4[C@H]2C(=O)N(C(C)CO)[C@@H]3C1=O (stereo not given in full),0.138 and -0.194
13,O=C1[C@H]2[C@H]3[C@H](O)[C@H](O)CC(=NOCc4ccccc4)[C@H]3CC[C@H]2C(=O)N1Cc1ccccc1,0.0116
14,CO[C@H]1COC(=O)CC=C[C@H](C)[C@H](OC)COC(=O)[C@@H](C)COC(=O)CC=C[C@@H]1C,-0.464 and -0.424
15,CN1C(=O)C2CC=C([C@H]3Oc4ccccc4S(=O)(=O)N4CCC[C@@H]34)CC2C1=O (stereo not given in full),-0.213 and -1.39
16,C[C@@H](ON=C1[C@H]2CCn3c(=O)n(-c4ccccc4)c(=O)n3[C@H]2[C@H](O)[C@@H]2O[C@H]12)c1cn([C@H](CO)Cc2ccccc2)nn1,-0.424
17,CCOC(=O)C[C@H]1[C@H](OC(=O)c2ccccc2-c2ccccc2)[C@@H](NC(=O)Cc2ccc(OC)cc2)c2cc(OCCCO)ccc2N1C(=O)c1ccc2ccccc2n1,0.172 and 0.238
18,CCOC(=O)[C@H](CC(C)C)NC(=O)CCC1CC(OC(=O)NCc2cccc3ccccc23)CC2(CCCC(COC(=O)NCc3ccccc3)O2)O1 (stereo not given in full),-0.0551
19,Cc1ccc(S(=O)(=O)N[C@@H]2COC(=O)CC=C[C@@H](C)[C@@H]3C=C[C@H](O)[C@@H](COC(=O)CC=C[C@H]2C)O3)cc1,-0.113 and -0.0881
20,CO[C@@H]1COC(=O)[C@H](Cc2ccccc2)NC(=O)CC=C[C@@H](C)[C@H](OC)COC(=O)[C@@H](C)NC(=O)CC=C[C@H]1C,-0.714 and -0.807
